Laboratory results as given in PubChem BioAssay (EPA / NIEHS).
Activity calls are given as the source filed them. How the source made its calls: active means hit-call score of the fitted dose curve at least 0.9, where 1 is the maximum; inactive means score below 0.9.

Key:
Conditions in all cases: primary human HUVEC with PBMC; actives raise or lower the signal
[1] = BSK_LPS_PGE2: BioMAP Diversity Plus: LPS Assay for Prostaglandin E2 (PGE2) Biomarker Activity (AID 2283082);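 on AC50: secreted prostaglandin E2 measured by ELISA in LPS-stimulated co-culture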
Method in brief: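 ELISA read-out of PGE2 from human umbilical vein endothelial cells co-cultured with peripheral blood mononuclear cells under LPS, 24 h post-dose. Gain or loss of signal scored relative to DMSO baseline.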

[2] = read-out: Macrophage colony-stimulating factor (MCSF), CSF1 (gene 1435); test: BSK_LPS_MCSF: BioMAP Diversity Plus: LPS Assay for Macrophage colony-stimulating factor (MCSF) Biomarker Activity (AID 2283083)
Method in brief: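 HUVEC + PBMC co-culture (human primary), 24 h post-dose; M-CSF by ELISA; gain/loss of signal fitted bidirectionally vs DMSO baseline.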

[3] = read-out: Tissue Factor, F3 (gene 2152); test: BSK_LPS_TissueFactor: BioMAP Diversity Plus: LPS Assay for Tissue Factor Biomarker Activity (AID 2283084)
Method in brief: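 HUVEC/PBMC co-culture, LPS-activated; CD142 ELISA read 24 h post-dose; bidirectional curve fit vs DMSO negative control.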

[4] = read-out: Tumor necrosis factor (Homo sapiens) (UniProt P01375); test: BSK_LPS_TNFa: BioMAP Diversity Plus: LPS Assay for Tumour Necrosis Factor alpha (TNFa) Biomarker Activity (AID 2283085);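 on AC50: TNFa protein level quantified by ELISA in the co-culture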
Method in brief: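 HUVEC/PBMC co-culture, LPS-stimulated; 24 h post-dose; TNFa by ELISA; gain or loss of signal fitted bidirectionally vs DMSO baseline.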

[5] = read-out: Vascular cell adhesion molecule 1 (VCAM1), VCAM1 (gene 7412); test: BSK_LPS_VCAM1: BioMAP Diversity Plus: LPS Assay for Vascular cell adhesion molecule 1 (VCAM1) Biomarker Activity (AID 2283086)
Method in brief: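 ELISA read-out of VCAM-1 at 24 h post-dosing in an LPS-driven HUVEC/PBMC primary human co-culture; gain or loss of signal fitted bidirectionally against DMSO baseline. Cytotoxicity tracked in parallel cultures by SRB total-protein staining.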

CD38, CD38 (gene 952) = test: BSK_SAg_CD38: BioMAP Diversity Plus: SAg Assay for CD38 Biomarker Activity (AID 2283087)
Method in brief: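 Measures CD38 on a human endothelial/PBMC co-culture driven by SEB and TSST-1, 24 h after compound exposure, using ELISA with fluorescence detection; DMSO defines baseline for bidirectional curve fitting.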

CD40, CD40 (gene 958) = test: BSK_SAg_CD40: BioMAP Diversity Plus: SAg Assay for CD40 Biomarker Activity (AID 2283088)
Method in brief: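 HUVEC/PBMC co-culture, 24 h post-dose; CD40 by ELISA, fluorescence intensity; bidirectional fit vs DMSO negative control.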

CD69, CD69 (gene 969) = test: BSK_SAg_CD69: BioMAP Diversity Plus: SAg Assay for CD69 Biomarker Activity (AID 2283089);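 on AC50: cell surface CD69 protein quantified by ELISA with fluorescence detection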
Method in brief: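 ELISA, fluorescence read-out: CD69 on human umbilical vein endothelial cell + PBMC co-culture, 24 h post-dosing. Gain or loss of signal fitted bidirectionally against DMSO baseline.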

[6] = read-out: E-selectin (Homo sapiens) (UniProt P16581); test: BSK_SAg_Eselectin: BioMAP Diversity Plus: SAg Assay for Eselectin Biomarker Activity (AID 2283091)
Method in brief: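 E-selectin ELISA readout at 24 h post-dosing in human umbilical vein endothelial cell/PBMC co-culture; gain or loss of signal fitted relative to DMSO baseline.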

[7] = read-out: Monocyte Chemoattractant Protein-1 (MCP1), CCL2 (gene 6347); test: BSK_SAg_MCP1: BioMAP Diversity Plus: SAg Assay for Monocyte Chemoattractant Protein-1 (MCP1) Biomarker Activity (AID 2283090)
Method in brief: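 Values derive from bidirectional fitting of ELISA-measured MCP1 against DMSO controls. Readings were taken 24 h after dosing human vascular endothelial cells co-cultured with peripheral blood mononuclear cells under superantigen stimulation.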

Measured: AC50

Sequence of E-selectin (Homo sapiens) (P16581 whole entry, looked up): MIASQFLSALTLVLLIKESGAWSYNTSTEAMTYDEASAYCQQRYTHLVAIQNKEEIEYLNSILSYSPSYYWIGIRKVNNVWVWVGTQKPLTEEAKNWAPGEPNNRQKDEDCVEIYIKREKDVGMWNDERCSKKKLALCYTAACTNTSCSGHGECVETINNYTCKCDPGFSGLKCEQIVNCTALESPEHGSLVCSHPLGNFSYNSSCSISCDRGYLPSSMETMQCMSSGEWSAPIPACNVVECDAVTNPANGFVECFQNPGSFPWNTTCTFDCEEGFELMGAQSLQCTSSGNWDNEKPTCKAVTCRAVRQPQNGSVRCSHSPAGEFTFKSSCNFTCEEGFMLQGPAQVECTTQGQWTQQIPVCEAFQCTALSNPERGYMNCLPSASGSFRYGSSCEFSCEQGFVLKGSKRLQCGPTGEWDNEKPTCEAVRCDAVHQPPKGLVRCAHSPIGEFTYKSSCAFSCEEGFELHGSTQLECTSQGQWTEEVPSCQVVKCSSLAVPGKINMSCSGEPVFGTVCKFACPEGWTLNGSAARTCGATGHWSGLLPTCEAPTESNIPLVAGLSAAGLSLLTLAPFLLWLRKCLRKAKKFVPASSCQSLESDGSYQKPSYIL
Sequence of Tumor necrosis factor (Homo sapiens) (P01375 whole entry, looked up): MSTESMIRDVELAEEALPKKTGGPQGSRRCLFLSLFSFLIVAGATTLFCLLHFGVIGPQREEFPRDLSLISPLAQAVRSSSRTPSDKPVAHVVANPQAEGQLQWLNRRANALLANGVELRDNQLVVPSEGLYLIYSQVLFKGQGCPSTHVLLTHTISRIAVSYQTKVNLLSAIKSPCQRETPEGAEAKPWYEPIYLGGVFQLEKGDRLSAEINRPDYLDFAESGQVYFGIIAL

CN(C)CCCN1c2ccccc2Sc2ccc(Cl)cc21
active: [2] 30.1 µM | [4] 27.8 µM | [5] 29.9 µM | CD38, CD38 (gene 952) 28.8 µM | CD40, CD40 (gene 958) 29.5 µM | CD69, CD69 (gene 969) 28.6 µM | [6] 27.7 µM
inactive: [1] | [3]

CCc1cc(C2=C(C(=O)O)N(c3ccccc3C(F)(F)F)S(=O)(=O)c3ccccc32)cc2c1OCO2
active: CD38, CD38 (gene 952) 19.8 µM | CD69, CD69 (gene 969) 11.1 µM
not listed: [5]
inactive: all other assays above

CC(C)(C)c1ccccc1
inactive: all assays above

CCCCC(CC)CO (stereo not drawn)
not listed: CD38, CD38 (gene 952)
inactive: all other assays above

Oc1ccccc1O
active: [1] 14.4 µM | [2] 3.92 µM | [5] 2.79 µM | CD40, CD40 (gene 958) 4.21 µM | CD69, CD69 (gene 969) 5.69 µM
inactive: [3] | [4] | [7] | [6]

CCCCC(CC)COP(=O)(OCC(CC)CCCC)OCC(CC)CCCC (stereo not drawn)
active: [4] 5.46 µM
inactive: all other assays above

O=C1c2c(O)cccc2Cc2cccc(O)c21
not listed: CD38, CD38 (gene 952)
inactive: all other assays above

CC(COCC(C)OC(=O)c1ccccc1)OC(=O)c1ccccc1 (stereo not drawn)
inactive: all assays above

CCCCCCCCCCCCCCOS(=O)(=O)O
not listed: CD38, CD38 (gene 952)
inactive: all other assays above

O=C1O[C@H]([C@H](O)CO)C(O)=C1O
inactive: all assays above

C=CCCCCCCCCCCCC
not listed: CD38, CD38 (gene 952)
inactive: all other assays above

CCCCCCC(C=O)=Cc1ccccc1
inactive: [2] | [3]
active: [1] 15.3 µM | [4] 30.1 µM | [5] 29.7 µM | CD38, CD38 (gene 952) 33.4 µM | CD40, CD40 (gene 958) 32 µM | CD69, CD69 (gene 969) 31 µM | [7] 32 µM | [6] 34.4 µM

CC(=O)S[C@H](C(=O)N[C@H]1Cc2ccccc2[C@H]2CCC[C@@H](C(=O)O)N2C1=O)C(C)C
not listed: [5]
inactive: all other assays above

COC(=O)[C@H]1[C@H]2C[C@@H]3c4[nH]c5cc(OC)ccc5c4CCN3C[C@H]2C[C@@H](OC(=O)c2cc(OC)c(OC)c(OC)c2)[C@@H]1OC
active: [2] 21.2 µM | [3] 7.64 µM | [4] 28.7 µM | [5] 12 µM | CD40, CD40 (gene 958) 26.6 µM | [7] 22.6 µM
inactive: [1] | [6]

O=C(NS(=O)(=O)/C=C/c1cccs1)c1ccc(F)cc1Br
active: CD40, CD40 (gene 958) 3.97 µM
not listed: CD38, CD38 (gene 952)
inactive: all other assays above

Cc1ccc(C(C)(C)C)c(O)c1
active: [1] 3.09 µM
not listed: CD38, CD38 (gene 952)
inactive: all other assays above

COc1ccc(C(=O)Nc2nc3ccccc3c(NCc3ccccc3)c2C#N)cc1
active: [2] 3.97 µM | [5] 4.78 µM
inactive: all other assays above

O=Cc1ccccc1C=O
active: [4] 1.53 µM
inactive: all other assays above

CCCCCCCC(=O)OC
inactive: all assays above

CCCCCCC(CCCCCCCCCCC(=O)OCC(COC(C)=O)OC(C)=O)OC(C)=O (stereo not drawn)
not listed: CD38, CD38 (gene 952)
inactive: all other assays above

CC(=O)OCC(COC(C)=O)OC(C)=O
not listed: CD38, CD38 (gene 952)
inactive: all other assays above

Cc1cc(SC2=C(O)C[C@@](CCc3ccc(N)cc3)(C(C)C)OC2=O)c(C(C)(C)C)cc1CO
active: [4] 20 µM
inactive: all other assays above

Cc1cn([C@H]2C=C[C@@H](CO)O2)c(=O)[nH]c1=O
not listed: [5]
inactive: all other assays above

COC(=O)CCC(=O)OC
inactive: all assays above

CN(C)C(=O)NC1(c2ccccc2)CCN(CC[C@@]2(c3ccc(F)c(F)c3)CN(C(=O)c3ccccc3)CCO2)CC1
inactive: all assays above

CO[C@@H]1COCC[C@@H]1N[C@@H]1CC[C@@](C(=O)N2CCc3ncc(C(F)(F)F)cc3C2)(C(C)C)C1
inactive: all assays above

O=C1CCCCC1
inactive: all assays above

CCCC[C@H]1CN(CC2CCOCC2)C(=O)OC12CCN(C1(C)CCN(C(=O)c3c(C)ncnc3C)CC1)CC2
not listed: CD38, CD38 (gene 952)
inactive: all other assays above

O=C(O)CC(O)(CC(=O)O)C(=O)O
inactive: all assays above

CCCCOC(=O)CCCCC(=O)OCCCC
not listed: [2]
inactive: all other assays above

C#CC(O)C(CC)CCCC (stereo not drawn)
not listed: [2]
inactive: all other assays above

O=C1NC(=O)C(c2ccccc2)(c2ccccc2)N1
not listed: [5] | CD38, CD38 (gene 952)
inactive: all other assays above

CC1=C(C)S(=O)(=O)CCS1(=O)=O
active: [6] 3.97 µM
not listed: [5] | CD38, CD38 (gene 952)
inactive: all other assays above

CCCCCCCCCC[N+](C)(C)[O-]
active: [5] 35.5 µM
not listed: [2]
inactive: all other assays above

S=c1[nH]c2ccccc2s1
active: [1] 12.9 µM | [3] 2.23 µM
not listed: [2] | CD40, CD40 (gene 958)
inactive: all other assays above

CC(C)NCC(O)c1ccc(O)c(O)c1 (stereo not drawn)
active: [4] 0.262 µM
not listed: [5]
inactive: all other assays above

CN(C)C(=O)NC1(c2ccccc2)CCN(CCC[C@]2(c3ccc(Cl)c(Cl)c3)CCCN(C(=O)c3ccccc3)C2)CC1
not listed: [5]
inactive: all other assays above

C/C=C/c1ccc(OC)cc1
not listed: [2]
inactive: all other assays above

Cc1c(C)c2c(c(C)c1O)CCC(C)(COc1ccc(CC3SC(=O)NC3=O)cc1)O2 (stereo not drawn)
active: [1] 32.5 µM | [3] 34.8 µM | [4] 31.6 µM | [5] 30.5 µM | CD38, CD38 (gene 952) 24.9 µM | CD40, CD40 (gene 958) 14.9 µM | CD69, CD69 (gene 969) 21.5 µM | [7] 32.6 µM | [6] 31.9 µM

Cc1ccc(-c2cc(C(F)(F)F)nn2-c2ccc(S(N)(=O)=O)cc2)cc1
active: [1] 0.288 µM | [3] 30.7 µM | [4] 30.9 µM | [5] 31.7 µM | CD38, CD38 (gene 952) 30.2 µM | CD40, CD40 (gene 958) 27.3 µM | CD69, CD69 (gene 969) 26.9 µM | [7] 30.5 µM | [6] 29.4 µM

OCC(CO)n1cnc(-c2ccc(F)cc2)c1-c1ccnc(Oc2ccccc2)n1
inactive: CD40, CD40 (gene 958) | [6]
active: [1] 0.356 µM | [2] 1.72 µM | [3] 0.532 µM | [4] 0.416 µM | CD69, CD69 (gene 969) 3.97 µM | [7] 2.02 µM
